The text below walks through data of PubChem BioAssay (NCATS).

Results filed as inconclusive are left out. Calls of active or inactive are those of the source. Calls come from the whole dose curve.
% is set by controls: 0 for no effect and ±100 for the full control effect; potency is the fitted concentration of half-maximal effect.

Chain of Nucleoprotein (Lymphocytic choriomeningitis virus (strain Armstrong)) (P09992 whole entry, looked up): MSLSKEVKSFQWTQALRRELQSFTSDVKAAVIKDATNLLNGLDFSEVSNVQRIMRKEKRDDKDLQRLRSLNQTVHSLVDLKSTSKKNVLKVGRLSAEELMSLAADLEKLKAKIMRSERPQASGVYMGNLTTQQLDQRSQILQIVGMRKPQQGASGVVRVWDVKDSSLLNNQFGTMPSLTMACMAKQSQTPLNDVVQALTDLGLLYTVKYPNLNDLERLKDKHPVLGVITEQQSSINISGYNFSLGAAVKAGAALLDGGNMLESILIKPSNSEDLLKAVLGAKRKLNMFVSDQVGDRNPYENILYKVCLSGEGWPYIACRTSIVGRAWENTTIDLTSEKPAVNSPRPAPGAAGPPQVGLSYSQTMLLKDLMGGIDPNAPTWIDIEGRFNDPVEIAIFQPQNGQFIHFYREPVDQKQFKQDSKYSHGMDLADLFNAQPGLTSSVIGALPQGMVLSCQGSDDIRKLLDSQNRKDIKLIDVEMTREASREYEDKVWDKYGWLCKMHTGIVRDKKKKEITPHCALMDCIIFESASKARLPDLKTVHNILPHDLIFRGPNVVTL

The assay has as its target Nucleoprotein (Lymphocytic choriomeningitis virus (strain Armstrong)) (UniProt P09992). The assay is described as follows: qHTS for Inhibitors of the Functional Ribonucleoprotein Complex (vRNP) of Lymphocytic Choriomeningitis Arenaviruses (LCMV): LCMV Primary Screen - GLuc reporter signal (AID 1347086). Note: nearly all actives have a fitted effect of over 70% in size. The conditions noted are these: LCMV minigenome vRNP cell assay, Gaussia luciferase reporter; series mostly up to 57.5 µM; activity change, negative = inhibition: at the top concentration.
With `CCOC(=O)[C@H](CCc1ccccc1)N[C@@H](C)C(=O)N1Cc2cc(OC)c(OC)cc2C[C@H]1C(=O)O`, the “activity change, negative = inhibition” value is 12.7% (inactive).

For the molecule `CCCCN1C[C@H](O)[C@@H](O)[C@H](O)[C@H]1CO`, the “activity change, negative = inhibition” value was 8.09% (inactive).

Turning to `CCCCNc1ccc(C(=O)OCCOCCOCCOCCOCCOCCOCCOCCOCCOC)cc1`, the “activity change, negative = inhibition” value was -29.6% (inactive).

Take `CC(C)n1c(C=C[C@H](O)C[C@H](O)CC(=O)O)c(-c2ccc(F)cc2)c2ccccc21`: the Potency is 21.7 µM (active).

For `C[C@@H]1CC(=O)NN=C1c1ccc(NN=C(C#N)C#N)cc1`, the Potency entry was “inactive”.

For `CCOC(=O)[C@H](CCc1ccccc1)N[C@@H](C)C(=O)N1Cc2ccccc2C[C@H]1C(=O)O`, the “activity change, negative = inhibition” value is 6.15% (inactive).

As for `O=C1c2c(O)ccc(O)c2C(=O)c2c(NCCNCCO)ccc(NCCNCCO)c21`, the Potency was 4.32 µM (active).

Consider `CC1=C(C(=O)O)N2C(=O)[C@@H](NC(=O)[C@H](N)c3ccccc3)[C@H]2SC1`, for which the “activity change, negative = inhibition” value was 9.77% (inactive).

With `COc1ccc([C@@H]2Sc3ccccc3N(CCN(C)C)C(=O)[C@@H]2OC(C)=O)cc1`, the Potency entry was “inactive”.

As to `O=C1Nc2ccc(Cl)cc2[C@@](C#CC2CC2)(C(F)(F)F)O1`, the “activity change, negative = inhibition” value was -7.5% (inactive).

With `Cc1ccccc1C(=O)Nc1ccc(C(=O)N2CCCC(O)c3cc(Cl)ccc32)c(C)c1` (configuration not stated), the “activity change, negative = inhibition” value was 1.8% (inactive).

In the case of `Cc1cnc(C(=O)NCCc2ccc(S(=O)(=O)NC(=O)NC3CCCCC3)cc2)cn1`, the Potency entry was “inactive”.

For `Cc1onc(-c2c(Cl)cccc2Cl)c1C(=O)N[C@@H]1C(=O)N2[C@@H]1SC(C)(C)[C@@H]2C(=O)O`, the “activity change, negative = inhibition” value is 10.3% (inactive).

`C[C@@H](O)[C@H]1C(=O)N2C(C(=O)O)=C(S[C@@H]3CN[C@H](CNS(N)(=O)=O)C3)[C@H](C)[C@H]12`: the “activity change, negative = inhibition” value was 16.8% (inactive).

As to `C1N2CN3CN1CN(C2)C3`, the “activity change, negative = inhibition” value was -7.8% (inactive).

Regarding `CC[C@@]1(c2ccccc2)NC(=O)N(C)C1=O`, the “activity change, negative = inhibition” value was -48.5% (inactive).

Consider `CN(C)C(=N)N=C(N)N`, for which the Potency result was “inactive”.

In the case of `Cc1ccc2c(n1)Oc1ccc(C(C)C(=O)OCC(=O)N(C)C)cc1C2` (configuration not stated), the Potency result was “inactive”.

Consider `CC(C)Nc1cccnc1N1CCN(C(=O)c2cc3cc(NS(C)(=O)=O)ccc3[nH]2)CC1`, for which the “activity change, negative = inhibition” value was 2.71% (inactive).

With `CCC(=O)O[C@H]1[C@H](O[C@@H]2[C@@H](C)[C@H](O[C@H]3C[C@@](C)(OC)[C@@H](O)[C@H](C)O3)[C@@H](C)C(=O)O[C@H](CC)[C@@](C)(O)[C@H](O)[C@@H](C)C(=O)[C@H](C)C[C@@]2(C)O)O[C@H](C)C[C@@H]1N(C)C`, the “activity change, negative = inhibition” value is 24.8% (inactive).

`CNC1(C)C2CCC(C2)C1(C)C` (configuration not stated): the Potency entry is “inactive”.

Consider `CCN(CC)C(=S)SSC(=S)N(CC)CC`, for which the Potency is 0.193 µM (active).

Turning to `NC(=O)c1cn(Cc2c(F)cccc2F)nn1`, the Potency result is “inactive”.

Consider `COc1ccc2nc(S(=O)Cc3ncc(C)c(OC)c3C)[nH]c2c1` (configuration not stated), for which the “activity change, negative = inhibition” value is -37.2% (inactive).

With `O=C(O)C1(C(=O)O)CCC1.[NH2-].[NH2-].[Pt+2]`, the “activity change, negative = inhibition” value is -8.78% (inactive).

Consider `CCCNCC(O)COc1ccccc1C(=O)CCc1ccccc1` (configuration not stated), for which the “activity change, negative = inhibition” value was -23.4% (inactive).

For the molecule `O=NN(CCCl)C(=O)NC1CCCCC1`, the Potency result is “inactive”.

Regarding `CC(N)C12CC3CC(CC(C3)C1)C2` (configuration not stated), the Potency entry was “inactive”.

Turning to `Nc1[nH]c(=O)ncc1F`, the “activity change, negative = inhibition” value is 0.389% (inactive).

For the molecule `O=C(NCCN1CCOCC1)c1ccc(Cl)cc1`, the Potency entry is “inactive”.

As to `Nc1nc2c(ncn2COCCO)c(=O)[nH]1`, the Potency result is “inactive”.

Take `COc1cc2nc(N3CCN(C(=O)C4COc5ccccc5O4)CC3)nc(N)c2cc1OC` (configuration not stated): the Potency entry is “inactive”.

Turning to `CC(C)(C)NC(=O)[C@@H]1CN(Cc2cccnc2)CCN1C[C@@H](O)C[C@@H](Cc1ccccc1)C(=O)N[C@H]1c2ccccc2C[C@H]1O`, the “activity change, negative = inhibition” value is 13.9% (inactive).

As to `Cc1nc(-c2ccc(OCC(C)C)c(C#N)c2)sc1C(=O)O`, the Potency result was “inactive”.

On to `Cc1cn([C@H]2C[C@H](N=[N+]=[N-])[C@@H](CO)O2)c(=O)[nH]c1=O`, for which the Potency result is “inactive”.

As for `CN(C)CCc1c[nH]c2ccc(C[C@H]3COC(=O)N3)cc12`, the Potency entry was “inactive”.

For `CC[C@]1(O)C[C@H]2CN(CCc3c([nH]c4ccccc34)[C@@](C(=O)OC)(c3cc4c(cc3OC)N(C=O)[C@H]3[C@@](O)(C(=O)OC)[C@H](OC(C)=O)[C@]5(CC)C=CCN6CC[C@]43[C@@H]65)C2)C1`, the Potency was 0.0153 µM (active).
